Consider 40 compounds from PubChem BioAssay (Tox21).

Several values for one entry are separate records, joined by “and”; a condition that tells them apart may be missing. Equal entries are not always repeated. Records with an inconclusive call do not appear. Entries that show only a call come without a potency. Some compounds were tested as several samples or in several runs, with calls that do not always agree. Activity calls are given as the source filed them. Calls follow the shape of the dose curve; as a rule, active = well fitted activation curve with a large enough effect in the signal ratio in the repeat runs (not every such curve was filed as active); inconclusive = weak or mixed curves; inactive = flat fitted curve, though single readings scatter; the % refers to the signal ratio.
Potency is read from the fitted curve at half-maximal effect.

The nature of the assay: qHTS assay to identify small molecule agonists of H2AX (AID 1224845). To be noted: CHO-K1 phospho-H2AX Ser139 HTRF, 3 h; series mostly up to 154 µM; activation (H2AX phosphorylation): at the top concentration. An excerpt:
National Center for Advancing Translational Sciences [NCATS]
NIH Chemical Genomics Center [NCGC]
U.S. Environmental Protection Agency [EPA]
National Institutes of Environmental Health Sciences [NIEHS]
National Toxicology Program [NTP]
U.S. Food and Drug Administration [FDA]
HTRF phospho-H2AX (Ser139) assay (Cisbio Bioassays, US) enables the quantitative detection of the histone variant H2AX when phosphorylated on serine 139. When double-stranded DNA breaks, either by ionizing radiation or endogenous physiological processes, H2AX becomes phosphorylated at Ser139. This phospho-Ser139 serves as a sensitive biomarker for the detection of such breaks, localizing the site of DNA repair. So, HTRF phospho-H2AX Ser139 is a pertinent assay to study genome stability, the cell cycle, DNA repair, and it serves as a biomarker for cancer, and to understand aging. Wild type CHO-K1 cells were used to identify the inducers of Phospho-H2AX Ser 139 from the Tox21 10K compound collections.
Tox21 Assay Protocol Summary:
The CHO-K1 cells suspended in culture medium containing 10% FBS were dispensed at 1000 cells/ 3 ul/well in 1536-well white wall/solid bottom plates (Greiner Bio-One North America, NC) using a Multidrop Combi (Thermo Fisher Scientific Inc., Waltham, MA). After the assay plates were incubated at 37C overnight, 23 nl of compounds at 15 concentrations (from 5-48 columns) or positive control (from 1 to 4 columns) were transferred to the assay plates using a Pintool station (Wako, San Diego, CA) into each well resulting in a final DMSO concentration of 0.76%. After 3hr incubation at 37C, 1 uL/well Supplemented Lysis buffer (diluted 100 fold blocking reagent in lysis buffer) (HTRF Phospho-H2A.X (S139) Assay kit from Cisbio US Inc., Bedford, MA) was added using a Flying Reagent Dispenser (FRD) (Aurora Discovery, CA). After 10sec spin at 1000 rpm in a plate centrifuge, the assay plates were incubated at room temperature for 30 min. Then followed by the addition of 1 uL/well detection buffer (containing a mixture of two antibodies, one labeled with cryptate, Anti pH2AX (S139)-K and another labeled with d2, Anti H2AX-d2) using FRD. After incubation at room temperature for 24 hr, the time resolved fluorescence at excitation 320 nm and emissions at 665 nm and 620 nm was measured using an Envision plate reader (PerkinElmer, Waltham, MA).
With `CCCCOC(=O)c1ccc(O)cc1`, the Potency result was “inactive”.

For `NC(CO)(CO)CO`, the Potency entry is “inactive”.

Turning to `COc1ccc(CN(CCN(C)C)c2ccccn2)cc1`, the Potency result is “inactive”.

As for `C1=CC2C3C=CC(C3)C2C1` (stereo not given), the “activation (H2AX phosphorylation)” value is -8.7% (inactive).

Turning to `CS(=O)(=O)OCCCCOS(C)(=O)=O`, the Potency entry was “inactive”.

With `CC(C)C(=O)Nc1ccc([N+](=O)[O-])c(C(F)(F)F)c1`, the Potency entry was “inactive”.

`CCCC[P+](CCCC)(CCCC)CCCC`: the Potency entry is “inactive”.

In the case of `Nc1ccc(S(N)(=O)=O)cc1`, the Potency entry is “inactive”.

On to `Cn1c(=O)c2c(ncn2C)n(C)c1=O`, for which the Potency entry is “inactive”.

On to `C/C=C/C=C/C(=O)O`, for which the Potency result was “inactive”.

`F[B-](F)(F)F`: the Potency entry was “inactive and 115 µM (active)”.

`OC[C@H]1O[C@H](O[C@]2(CCl)O[C@H](CCl)[C@@H](O)[C@@H]2O)[C@H](O)[C@@H](O)[C@H]1Cl`: the Potency result was “inactive”.

Take `NS(=O)(=O)c1cc2c(cc1Cl)NCNS2(=O)=O`: the Potency result is “inactive”.

On to `CC1(C)O[C@@H]2C[C@H]3[C@@H]4CCC5=CC(=O)C=C[C@]5(C)[C@@]4(F)[C@@H](O)C[C@]3(C)[C@]2(C(=O)CO)O1`, for which the Potency result was “inactive”.

Turning to `CCCCC1(COC(=O)CCC(=O)O)C(=O)N(c2ccccc2)N(c2ccccc2)C1=O`, the Potency result is “inactive”.

For the compound `O=C(O)c1ccccc1`, the Potency entry is “inactive”.

In the case of `CCN(Cc1c(F)cccc1Cl)c1c([N+](=O)[O-])cc(C(F)(F)F)cc1[N+](=O)[O-]`, the “activation (H2AX phosphorylation)” value is -5.61% (inactive).

On to `Cc1ncc([N+](=O)[O-])n1CCO`, for which the Potency result was “inactive”.

For the compound `Cc1ncc([N+](=O)[O-])n1C`, the Potency entry was “inactive”.

On to `Oc1ccccc1`, for which the Potency result was “inactive”.

Take `CCN(CC)C(=O)c1cccc(C)c1`: the Potency result was “inactive”.

Take `CC(O)(P(=O)(O)O)P(=O)(O)O`: the Potency result is “inactive”.

With `CC(=O)CCC(=O)O`, the Potency entry was “inactive”.

As to `Cc1ccc(S(=O)(=O)O)cc1`, the Potency entry is “inactive”.

Turning to `O=C1NC(=O)C(c2ccccc2)(c2ccccc2)N1`, the Potency entry was “inactive”.

With `CN1CCC[C@H]1c1cccnc1`, the Potency entry was “inactive”.

With `C1CCC(C(CC2CCCCN2)C2CCCCC2)CC1` (stereo not given), the Potency was 6.95 µM (active).

In the case of `COc1ccc(C(Cl)=C(c2ccc(OC)cc2)c2ccc(OC)cc2)cc1`, the Potency entry was “inactive”.

In the case of `CC(=O)CC(c1ccccc1)c1c(O)c2ccccc2oc1=O` (stereo not given), the Potency result is “inactive”.

For `CCCCCCCC(=O)OCC(COC(=O)CCCCCCC)OC(=O)CCCCCCC`, the Potency result is “inactive”.

Take `CCCCC(CC)C(=O)O` (stereo not given): the Potency result is “inactive”.

As to `O=C(Nc1ncc([N+](=O)[O-])s1)c1cccs1`, the “activation (H2AX phosphorylation)” value was -0.247% [at 70.9 µM] (inactive).

On to `CCc1nc(N)nc(N)c1-c1ccc(Cl)cc1`, for which the Potency was 22.9 µM (active).

Consider `CN(C)CCOC(C)(c1ccccc1)c1ccccn1` (stereo not given), for which the Potency result was “inactive”.

Consider `CN(C)C(=O)Nc1ccc(Cl)c(Cl)c1`, for which the Potency result was “inactive”.

With `O=c1[nH]cnc2c1ncn2[C@H]1CC[C@@H](CO)O1`, the Potency entry was “inactive”.

In the case of `CCOC(N)=O`, the Potency entry was “inactive”.

For the compound `Nc1c2c(nc3ccccc13)CCCC2`, the Potency result was “inactive”.

Take `CCCCNC(=O)NS(=O)(=O)c1ccc(C)cc1`: the Potency entry is “inactive”.

Regarding `NC1CCCCC1`, the Potency entry is “inactive”.
